Test results reported in PubChem BioAssay (NCI).
This is part of a sample that, as a whole, favours compounds with a hit. Of some 83,000 tested, about 20% had one in any assay.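 Method: cells in 96-well plates; compound added at one concentration; 48 h incubation; percent growth measured; values under 10 scored active.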 Activity calls are given as the source filed them.

Key:
Experiment in all cases: NCI-60 one-dose screen, 48 h (100 = growth as untreated, 0 = no growth, -100 = all killed)
Settings in all cases: 10 µM unless noted
NCI-H23 lung = tested on: NCI-H23 lung
NCI-H226 lung = tested on: NCI-H226 lung
NCI-H322M lung = tested on: NCI-H322M lung
HOP-62 NSCLC = tested on: HOP-62 NSCLC
NCI-H460 lung = tested on: NCI-H460 lung
HOP-92 NSCLC = tested on: HOP-92 NSCLC
A549/ATCC NSCLC = tested on: A549/ATCC NSCLC
786-0 renal = tested on: 786-0 renal
COLO 205 colon = tested on: COLO 205 colon
DU-145 prostate = tested on: DU-145 prostate
K-562 leukemia = tested on: K-562 leukemia
MALME-3M melanoma = tested on: MALME-3M melanoma
MDA-MB-231 breast = tested on: MDA-MB-231 breast
RXF 393 renal = tested on: RXF 393 renal
SF-268 CNS = tested on: SF-268 CNS
SF-295 CNS = tested on: SF-295 CNS
SF-539 CNS = tested on: SF-539 CNS
M14 melanoma = tested on: M14 melanoma
UACC-257 melanoma = tested on: UACC-257 melanoma

Measured: growth

O=C1/C(=C/c2cccc(Cl)c2)CCc2ccccc21
inactive: NCI-H23 lung 101% | NCI-H226 lung 98.5% | NCI-H322M lung 98.5% | HOP-62 NSCLC 105% | NCI-H460 lung 107% | HOP-92 NSCLC 72.6% | A549/ATCC NSCLC 90.2% | 786-0 renal 94.8% | COLO 205 colon 111% | DU-145 prostate 106% | K-562 leukemia 46.4% | MALME-3M melanoma 100% | MDA-MB-231 breast 98.9% | RXF 393 renal 110% | SF-268 CNS 99.4% | SF-295 CNS 85.5% | SF-539 CNS 103% | M14 melanoma 103%

COc1cc(C(=O)c2cc3c(cc2C)OCO3)cc(OC)c1OC
inactive: NCI-H23 lung 28% | NCI-H226 lung 45.4% | NCI-H322M lung 36% | HOP-62 NSCLC 40.8% | HOP-92 NSCLC 37.4% | A549/ATCC NSCLC 17.8% | 786-0 renal 51.3% | DU-145 prostate 21.5% | K-562 leukemia 13.7% | MALME-3M melanoma 50.4% | MDA-MB-231 breast 23.3% | RXF 393 renal 42.9% | SF-268 CNS 43.1% | M14 melanoma 22.5%
active: NCI-H460 lung 8.71% | COLO 205 colon -49.9% | SF-295 CNS -50.4% | SF-539 CNS 6.27%

O=c1sc2ncnc3ncn1c32
inactive: NCI-H23 lung 66.1% | NCI-H226 lung 61.4% | NCI-H322M lung 77.9% | HOP-62 NSCLC 41.8% | NCI-H460 lung 85.7% | HOP-92 NSCLC 50% | A549/ATCC NSCLC 104% | 786-0 renal 34.6% | COLO 205 colon 83.5% | DU-145 prostate 33.6% | K-562 leukemia 15.2% | MALME-3M melanoma 73.6% | MDA-MB-231 breast 43.7% | SF-268 CNS 82% | SF-295 CNS 38.4% | SF-539 CNS 45.8% | UACC-257 melanoma 88.1% | M14 melanoma 14.5%

COc1cccc(CCN2C(=O)CCC3=C2CCC3=O)c1
inactive: NCI-H23 lung 96.9% | NCI-H226 lung 97.4% | NCI-H322M lung 101% | HOP-62 NSCLC 102% | NCI-H460 lung 115% | HOP-92 NSCLC 86% | A549/ATCC NSCLC 112% | 786-0 renal 97.6% | COLO 205 colon 108% | DU-145 prostate 114% | K-562 leukemia 106% | MALME-3M melanoma 100% | MDA-MB-231 breast 78.2% | RXF 393 renal 112% | SF-268 CNS 119% | SF-295 CNS 97.6% | SF-539 CNS 97.8% | M14 melanoma 83.8%

Cc1ccc(C2=Nc3c(ccc4c(C)c(C)c(=O)oc34)OC2)cc1
inactive: NCI-H23 lung 97.4% | NCI-H226 lung 101% | NCI-H322M lung 90.2% | HOP-62 NSCLC 97.3% | NCI-H460 lung 102% | HOP-92 NSCLC 87.1% | A549/ATCC NSCLC 99.5% | 786-0 renal 93.6% | COLO 205 colon 111% | DU-145 prostate 106% | K-562 leukemia 95.4% | MALME-3M melanoma 104% | MDA-MB-231 breast 105% | RXF 393 renal 109% | SF-268 CNS 108% | SF-295 CNS 94.3% | M14 melanoma 103%

O=C1c2cccc3c([N+](=O)[O-])ccc(c23)C(=O)N1CCCCl
active: NCI-H23 lung -74.8% [100 µM] | NCI-H226 lung -54.1% [100 µM] | NCI-H322M lung -96.2% [100 µM] | HOP-62 NSCLC -92.4% [100 µM] | NCI-H460 lung -34.7% [100 µM] | HOP-92 NSCLC -82.5% [100 µM] | A549/ATCC NSCLC -73.7% [100 µM] | 786-0 renal -83.8% [100 µM] | COLO 205 colon -80.4% [100 µM] | DU-145 prostate -82.1% [100 µM] | K-562 leukemia -25.8% [100 µM] | MALME-3M melanoma -73.9% [100 µM] | MDA-MB-231 breast -93.1% [100 µM] | RXF 393 renal -83.3% [100 µM] | SF-268 CNS -78.9% [100 µM] | SF-295 CNS -92% [100 µM] | UACC-257 melanoma -97% [100 µM] | M14 melanoma -85.6% [100 µM]

COc1ccc(NC(=O)[C@@H]2C[C@H]2c2ccccc2)c(C(N)=O)c1
inactive: NCI-H23 lung 91.3% | NCI-H226 lung 101% | NCI-H322M lung 94.2% | HOP-62 NSCLC 100% | NCI-H460 lung 101% | HOP-92 NSCLC 94.6% | A549/ATCC NSCLC 97.5% | 786-0 renal 106% | COLO 205 colon 106% | DU-145 prostate 105% | K-562 leukemia 71.8% | MALME-3M melanoma 91% | MDA-MB-231 breast 87.9% | SF-268 CNS 97.9% | SF-295 CNS 100% | SF-539 CNS 99.7% | UACC-257 melanoma 92.9% | M14 melanoma 91.4%

O=C1CSC(c2ccccc2Cl)N1c1nnc(Cn2nnc3ccccc32)o1 (stereo not drawn)
inactive: NCI-H23 lung 80.6% | NCI-H226 lung 96.1% | NCI-H322M lung 80.9% | HOP-62 NSCLC 91.9% | NCI-H460 lung 88% | HOP-92 NSCLC 56.8% | A549/ATCC NSCLC 59.9% | 786-0 renal 88.7% | COLO 205 colon 106% | DU-145 prostate 91.8% | K-562 leukemia 69.6% | MALME-3M melanoma 127% | MDA-MB-231 breast 77.1% | RXF 393 renal 90.1% | SF-268 CNS 84.2% | SF-539 CNS 89% | UACC-257 melanoma 94.7% | M14 melanoma 89.8%

Cc1cc(C)cc(S(=O)(=O)n2ccc(-c3ccc4c(c3)CCC(C)(C)O4)n2)c1
inactive: NCI-H23 lung 73.6% | NCI-H226 lung 66.8% | NCI-H322M lung 92% | HOP-62 NSCLC 116% | NCI-H460 lung 84.4% | HOP-92 NSCLC 78.1% | A549/ATCC NSCLC 80.8% | 786-0 renal 82.8% | COLO 205 colon 103% | DU-145 prostate 89.8% | K-562 leukemia 85.7% | MALME-3M melanoma 82.9% | MDA-MB-231 breast 93.5% | RXF 393 renal 77.3% | SF-268 CNS 88.3% | SF-295 CNS 85% | SF-539 CNS 99.9% | UACC-257 melanoma 89.6% | M14 melanoma 82.7%

COc1cc(-c2nnc(-c3nc(-c4cc(OC)c(OC)c(OC)c4)n4ccccc34)o2)ccc1N
inactive: NCI-H23 lung 67.7% | NCI-H226 lung 83% | NCI-H322M lung 83.1% | HOP-62 NSCLC 89% | NCI-H460 lung 68.3% | HOP-92 NSCLC 29.2% | A549/ATCC NSCLC 28.2% | 786-0 renal 68.6% | COLO 205 colon 88.7% | DU-145 prostate 85.4% | K-562 leukemia 64.7% | MALME-3M melanoma 86.5% | MDA-MB-231 breast 84.4% | RXF 393 renal 84.4% | SF-268 CNS 83.6% | SF-539 CNS 98.8% | UACC-257 melanoma 93.2% | M14 melanoma 80.3%

Cc1[nH]c(=O)[nH]c(=O)c1CCSSCCc1c(C)[nH]c(=O)[nH]c1=O
inactive: NCI-H23 lung 107% | NCI-H226 lung 102% | NCI-H322M lung 89.9% | HOP-62 NSCLC 97.2% | NCI-H460 lung 108% | HOP-92 NSCLC 116% | A549/ATCC NSCLC 103% | 786-0 renal 103% | COLO 205 colon 107% | DU-145 prostate 113% | K-562 leukemia 95.8% | MALME-3M melanoma 115% | MDA-MB-231 breast 119% | RXF 393 renal 111% | SF-268 CNS 113% | SF-295 CNS 98.4% | SF-539 CNS 110% | M14 melanoma 95.1%

COc1ccc(NC(=O)c2ccc(-c3ccccc3)cc2)c(C(N)=O)c1
inactive: NCI-H23 lung 94.5% | NCI-H226 lung 94.9% | NCI-H322M lung 91.6% | HOP-62 NSCLC 103% | NCI-H460 lung 100% | HOP-92 NSCLC 103% | A549/ATCC NSCLC 94.1% | 786-0 renal 106% | COLO 205 colon 110% | DU-145 prostate 102% | K-562 leukemia 92.5% | MALME-3M melanoma 91.6% | MDA-MB-231 breast 91.3% | SF-268 CNS 113% | SF-295 CNS 99.3% | SF-539 CNS 97.4% | UACC-257 melanoma 102% | M14 melanoma 110%

CCOC(=O)C(C(=O)OCC)C1CCCCC1
inactive: NCI-H23 lung 106% | NCI-H226 lung 98.7% | NCI-H322M lung 94% | HOP-62 NSCLC 107% | NCI-H460 lung 106% | HOP-92 NSCLC 82.4% | A549/ATCC NSCLC 96.8% | 786-0 renal 96.4% | COLO 205 colon 112% | DU-145 prostate 107% | K-562 leukemia 104% | MALME-3M melanoma 96% | MDA-MB-231 breast 108% | RXF 393 renal 107% | SF-268 CNS 99.1% | SF-539 CNS 99.4% | UACC-257 melanoma 96.3% | M14 melanoma 102%

O=C1NC(=O)/C(=C\c2ccco2)S1
inactive: NCI-H23 lung 101% | NCI-H226 lung 95.8% | NCI-H322M lung 111% | HOP-62 NSCLC 90.7% | NCI-H460 lung 105% | HOP-92 NSCLC 87% | A549/ATCC NSCLC 108% | 786-0 renal 99% | COLO 205 colon 91.4% | DU-145 prostate 112% | K-562 leukemia 111% | MALME-3M melanoma 101% | MDA-MB-231 breast 89.5% | RXF 393 renal 106% | SF-268 CNS 99.4% | SF-539 CNS 103% | UACC-257 melanoma 108% | M14 melanoma 104%

Cc1nn2c(/C=C3/C(=O)Nc4cc(Cl)ccc43)c(-c3ccccc3)nc2s1
active: HOP-92 NSCLC -27.8% | A549/ATCC NSCLC -28.7% | 786-0 renal -74.8% | MALME-3M melanoma -64.6% | MDA-MB-231 breast 8.57% | RXF 393 renal -18% | SF-539 CNS -41.4% | UACC-257 melanoma -29%
inactive: NCI-H23 lung 34.9% | NCI-H226 lung 95.2% | NCI-H322M lung 31% | HOP-62 NSCLC 20.4% | NCI-H460 lung 13.6% | COLO 205 colon 21.8% | DU-145 prostate 33.4% | K-562 leukemia 23.5% | SF-268 CNS 50.1% | M14 melanoma 22.2%

COc1cccc(/C=C2\Cc3ccccc3C2=O)c1
inactive: NCI-H23 lung 106% | NCI-H226 lung 107% | NCI-H322M lung 110% | HOP-62 NSCLC 96.4% | NCI-H460 lung 105% | HOP-92 NSCLC 85.7% | A549/ATCC NSCLC 87% | 786-0 renal 101% | COLO 205 colon 115% | DU-145 prostate 104% | K-562 leukemia 93.8% | MALME-3M melanoma 97% | MDA-MB-231 breast 104% | RXF 393 renal 103% | SF-268 CNS 109% | SF-295 CNS 94.6% | SF-539 CNS 101% | M14 melanoma 109%
